From PubChem
KCNQ2 pot: potentiators of rat KCNQ2 potassium channel; 0.54% of 310,000 active; AID 2239, 2010; B-score at 10 µM; CHO-K1 KCNQ2, FluxOR thallium flux fluorescence; stronger effect = higher value; Potassium voltage-gated channel subfamily KQT member 2 (Rattus norvegicus), O88943;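 active means fluorescence ratio B-score at least 3 SD of library B-scores, with initial fluorescence B-score within 3 of them, cut at about 5.3 in these data; same plate scores as AID 2156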;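 further: B-score of peak minus minimum over baseline fluorescence ratio after K+ and Tl+ stimulus; positive B-score means potentiation of KCNQ2 with more thallium influx and brighter signal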
KCNQ2 block: rat KCNQ2 potassium channel inhibitors, primary screen, cell-based, CHO-K1, FluxOR thallium flux, B-score. Potassium voltage-gated channel subfamily KQT member 2 (Rattus norvegicus), O88943. 20 min; stronger effect = lower value. B-score at 10 µM. 1.1% of 310,000 active. AID 2156, 2009;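 active means fluorescence ratio B-score at most minus 3 library SDs, with starting brightness B-score within 2 library SDs, cut at about -5.5 in these data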
KCNQ2 block conf: rat KCNQ2 potassium channel inhibitors, confirmation, cell-based, thallium flux | shares compounds with KCNQ2 block | KCNQ2-expressing cells, inhibition; stronger effect = lower value | activity change, negative = inhibition, % at 10 µM | 57% of 1,000 active | AID 493025, 2011;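 further: 0% = vehicle wells and values are ratio percent relative to vehicle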
KCNQ1 spec: human KCNQ1 channel inhibition, counter-screen for KCNQ2 inhibitor project, cell-based, FluxOR thallium flux; 15% of 1,000 active; activity change, negative = inhibition, % at 10 µM; KCNQ1-expressing cells, FluxOR thallium flux fluorescence; stronger effect = lower value; shares compounds with KCNQ2 block;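 active means activity change at least 3 SD of negative controls below their mean in both duplicate wells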;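 further: CHO cells stably transfected with KCNQ1 and depolarized by potassium stimulus; peak minus minimum fluorescence over baseline after thallium addition; 0% = vehicle negative control and -100% = blank without thallium stimulus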
Target sequence (P51787 whole entry, looked up): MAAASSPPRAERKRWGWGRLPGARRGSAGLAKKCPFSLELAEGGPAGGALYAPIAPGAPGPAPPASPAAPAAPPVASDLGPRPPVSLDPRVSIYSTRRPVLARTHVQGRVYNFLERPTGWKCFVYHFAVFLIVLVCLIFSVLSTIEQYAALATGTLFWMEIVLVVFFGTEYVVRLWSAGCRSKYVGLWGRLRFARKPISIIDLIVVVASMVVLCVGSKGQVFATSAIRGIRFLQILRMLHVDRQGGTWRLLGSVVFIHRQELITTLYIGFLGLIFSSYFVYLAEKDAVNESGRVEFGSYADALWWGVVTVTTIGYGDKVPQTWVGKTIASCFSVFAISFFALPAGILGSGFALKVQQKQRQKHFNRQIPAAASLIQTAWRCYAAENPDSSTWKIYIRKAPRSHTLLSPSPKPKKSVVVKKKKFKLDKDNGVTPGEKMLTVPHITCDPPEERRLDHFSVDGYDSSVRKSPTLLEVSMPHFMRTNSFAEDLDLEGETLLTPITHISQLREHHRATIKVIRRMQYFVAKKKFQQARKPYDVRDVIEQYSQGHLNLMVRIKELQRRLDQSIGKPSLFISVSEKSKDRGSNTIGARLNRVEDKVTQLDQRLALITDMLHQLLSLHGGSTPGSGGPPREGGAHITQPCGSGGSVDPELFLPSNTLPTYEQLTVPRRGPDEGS
CHO Tl ctr: thallium flux change in parental CHO cells, counter-screen for KCNQ2 inhibitor project. shares compounds with KCNQ2 block. stronger effect = lower value. activity change, % at 10 µM. 14% of 1,000 active;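 further: 0% = vehicle negative controls with stimulus buffer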
KCNQ2 patch conf: rat KCNQ2 channel inhibitors, confirmation, cell-based, automated patch clamp, single concentration; shares compounds with KCNQ2 block; KCNQ2-expressing cells, automated patch clamp current; calls only at 10 µM; 49% of 550 active; AID 588531, 2011
Starred values were filed as active, the others as inactive; i = inactive; · = no result given; + = active, no number. Only some compounds are listed: those with a hit (about 1.6% of all), similar ones and a draw of the others. Unless noted, how the calls were made is not given here.

SMILES	KCNQ2 pot	KCNQ2 block	KCNQ2 block conf	KCNQ1 spec	CHO Tl ctr	others
Cc1nn(-c2ccccc2)c2c1C(c1ccc([N+](=O)[O-])cc1)N1C(=N2)C(=O)Nc2ccccc21 (centres undefined)	3.62	i	·	·	·
CC1CCN(C(C(=O)Nc2ccc3c(c2)OCO3)c2ccccc2)CC1 (centres undefined)	-6.99	-6.99*	i	i	i
CCCn1nc(NC(=O)COC)c2cc3cccc(C)c3nc21	·	i	·	·	·
Cc1nn(-c2ccccc2)c(/N=C/c2ccccc2O)c1-c1ccccc1	-10.8	-10.8*	-43.0%*	-50.5%*	-43.0%*	KCNQ2 patch conf=i
CC1CCN(CC(=O)Nc2nc(-c3ccccc3)cs2)CC1	-7.34	-7.34*	i	i	i
CCC(Sc1nc(C)cc(C)n1)C(=O)Nc1cc(C)on1 (centres undefined)	·	i	·	·	·
COc1cc(-c2nnc(SCc3c(F)cccc3Cl)o2)cc(OC)c1OC	·	i	·	·	·
O=C(NCCCN1CCN(c2ccc(F)cc2)CC1)NC12CC3CC(CC(C3)C1)C2	-8.16	-8.16*	i	i	i
COc1ccc(NC(=O)NCc2cccnc2)c(OC)c1	·	i	·	·	·
COc1cc(OC)cc(N(C(=O)C2COc3ccccc3O2)C(C(=O)NC2CCCCC2)c2ccc(O)cc2)c1 (centres undefined)	·	i	·	·	·
COc1ccccc1C(=O)n1nc(-c2ccccc2)nc1NCc1ccco1	-8.66	-8.66*	i	i	i
Cc1cccc(C(=O)N(c2ccccn2)C(C)c2ccco2)c1 (centres undefined)	·	i	·	·	·
O=C(O)CNC(=O)CC12CC3CC(CC(C3)C1)C2	·	i	·	·	·
C=CCOc1c(CNc2ccc(S(N)(=O)=O)cc2)cccc1OC	1.39	i	·	·	·
CCOC(=O)C(C)Sc1nc(C2CC2)cc(C(F)(F)F)c1C#N (centres undefined)	-6.87	-6.87*	i	i	i
COC(=O)c1ccccc1NC(=O)CN(c1ccccc1)S(=O)(=O)N(C)C	·	i	·	·	·
C#C[C@]1(O)CCC2C3CCC4=Cc5oncc5CC4(C)C3CCC21C (some centres undefined)	0.41	i	·	·	·
Cn1c(=NC(=O)CCS(=O)(=O)c2ccccc2)sc2cc(F)ccc21	·	i	·	·	·
CC(C)OCCCN(C)C1CCN(S(=O)(=O)c2ccc(-c3ccc(=O)[nH]n3)s2)CC1	0.31	i	·	·	·
COc1cc(-c2nc3cccc(C)n3c2NCC2CCCO2)ccc1O (centres undefined)	-8.6	-8.6*	i	i	i
COc1ccccc1C(=O)NNC(=O)C(=O)NC(C)(C)C	3.82	i	·	·	·
Cc1cccc(-c2nc(CN3CCCC(C(=O)NC4CCCC4)C3)c(C)o2)c1 (centres undefined)	·	i	·	·	·
CC1(C)CCCN(C(=O)N2c3ccccc3Sc3ccccc32)C1	-8.59	-8.59*	i	i	i
CC(NC(=O)CCCCCCN1C(=O)c2ccccc2C1=O)c1ccc2c(c1)CCCC2 (centres undefined)	5.32*	i	·	·	·
COc1cccc(NC(=O)CN(C)C(=O)/C=C/c2cn(-c3ccccc3)nc2-c2ccc(C)cc2)c1	-9.05	-9.05*	-22.5%*	i	i	KCNQ2 patch conf=i
SMILES	KCNQ2 pot	KCNQ2 block	KCNQ2 block conf	KCNQ1 spec	CHO Tl ctr	others
CCN(CC)c1nc(N2CCOCC2)nc2ccccc12	0.56	i	·	·	·
C=CCn1c(SCC(=O)NCCOC)nc2scc(-c3ccco3)c2c1=O	·	i	·	·	·
Cc1ccccc1NC(=O)N1CCN(C(=O)c2ccco2)CC1	0.17	i	·	·	·
O=C(OCC1OC(n2ncc(=O)[nH]c2=O)C(OC(=O)c2ccccc2)C1OC(=O)c1ccccc1)c1ccccc1 (centres undefined)	-11.1	-11.1*	-22.5%*	i	i	KCNQ2 patch conf=i
Nn1c(SCC(=O)NC2CCCCC2)nnc1-c1ccc(Cl)cc1	2.37	i	·	·	·
COc1ccc(CN(C)C(=O)c2sccc2-c2ccccc2)c(OC)c1	·	i	·	·	·
CCOC(=O)C(NC(C)=O)C(=O)Nc1ccc(C(C)(C)C)cc1 (centres undefined)	·	i	·	·	·
CSc1c(CC(=O)Nc2ccccc2)n(C)c2ccccc12	·	i	·	·	·
O=C(NCCCN1CCOCC1)c1sc2ccccc2c1Cl	0.7	i	·	·	·
Cc1cc2oc(=O)cc(-c3cc4ccccc4o3)c2cc1O	·	i	·	·	·
COc1ccccc1CNC(=O)COC(=O)C1CCN(c2ccc(C(F)(F)F)cn2)CC1	-6.8	-6.8*	i	i	i
CCCCOc1cccc(OCCCC)c1C(=O)Nc1cc(C)on1	-9.67	-9.67*	-43.0%*	-34.5%*	-34.0%*	KCNQ2 patch conf=+
CCN(CC)CCNC(=O)c1ccc(NC(=O)Cc2ccsc2)cc1	1.14	i	·	·	·
COc1ccc(CNC(=O)CN(Cc2ccc(C)cc2)S(=O)(=O)c2ccc(Cl)cc2)cc1	-6.67	-6.67*	i	i	i
O=S(=O)(Nc1nc2ccccc2nc1NCC1CCCO1)c1ccc(F)cc1 (centres undefined)	0.15	i	·	·	·
COc1cccc(-c2cc3nc(-c4ccccc4)cc(N4CCC5(CC4)OCCO5)n3n2)c1	-8.41	-8.41*	-31.5%*	i	i	KCNQ2 patch conf=i
CCOC(=O)CNC(=O)CSc1nnc(CCc2nc3ccccc3[nH]2)n1C	0.49	i	·	·	·
CCOC(=O)c1cc(-c2ccccc2)sc1NC(=O)C(C)OC(=O)c1cccc(S(=O)(=O)N(C)C)c1 (centres undefined)	0.45	i	·	·	·
O=C1NC(c2ccccc2)CCO1 (centres undefined)	0.29	i	·	·	·
COc1ccccc1S(=O)(=O)Cc1ccc(C(=O)N2CCN(c3cccc(Cl)c3)CC2)o1	-10.3	-10.3*	-37.0%*	i	i	KCNQ2 patch conf=i
CCc1ccccc1NC1=NCC(=O)N1Cc1ccc(OC)cc1	·	i	·	·	·
COc1cccc2c1C(=O)CC1C2CCC2CC(=O)CCC21C (centres undefined)	0.03	i	·	·	·
CCOCCCNC(=O)c1cc2c(-c3ccc(Cl)cc3)nn(C)c2s1	0.84	i	·	·	·
COc1cccc(-c2nc(N3CCN(C)CC3)c3ccccc3n2)c1O	·	i	·	·	·
O=C(NNC(=O)c1ccc2c(=O)n3c(nc2c1)CCC3)c1cccc(Cl)c1	1.45	i	·	·	·
SMILES	KCNQ2 pot	KCNQ2 block	KCNQ2 block conf	KCNQ1 spec	CHO Tl ctr	others
CC(C)(C)C1CCC(=NNC(=O)c2ccco2)CC1 (centres undefined)	·	i	·	·	·
CCn1nc(C(=O)Nc2ccccc2N2CCCC2)c2ccccc2c1=O	-7.98	-7.98*	-38.5%*	i	i	KCNQ2 patch conf=i
COc1cc(C(=O)Nc2ccccc2N2CCCCC2)cc(OC)c1OC	-7.39	-7.39*	-39.0%*	-28.5%*	i	KCNQ2 patch conf=+
COc1cccc(/C=C(/C(=O)OCC(=O)NC2CCCCCCC2)c2ccccc2)c1	-8.48	-8.48*	-16.5%*	i	i	KCNQ2 patch conf=i
CNC(=O)COC(=O)c1cccc(S(=O)(=O)N2CCN(c3ccc(F)cc3)CC2)c1	2.42	i	·	·	·
c1ccc2c(c1)nc(N1CCOCC1)c1nncn12	·	i	·	·	·
O=C(O)C1Cc2c([nH]c3ccccc23)C(c2ccc3c(c2)OCO3)N1 (centres undefined)	·	i	·	·	·
Cc1cc(-c2n[nH]c(=S)n2/N=C/C(Cl)=C/c2ccccc2)n[nH]1	·	i	·	·	·
